Assay results taken from PubChem BioAssay.
Active and inactive are the calls of the source.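 The calls were made as follows, unless noted: active = inhibition of the reporter signal at or above 50%; inactive = inhibition below 50%.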

Key:
[1] = inhibitors of TNFa-induced NFkB p65 translocation, primary screen, imaging, HUVEC, MLSMR starter and 10KST1 sets (AID 438;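 active = inhibition above 20% together with a positive visual image hit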;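 also: compound added about 3h40 before a 20 min TNFalpha stimulation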;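 as to inhibition: signal is the nuclear over cytoplasmic p65 intensity ratio per well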); conditions: HUVEC TNFa-induced p65 nuclear translocation; cell count: measured here: nuclei count (cytotoxicity indicator), at 2.08 µM; inhibition: at 2 µM, stronger effect = higher value, 0% TNFa-plus-vehicle, 100% no-TNFa wells
[2] = inhibitors of mutant huntingtin aggregation, primary screen, imaging, exon1htt(103Q)mCFP cells, high-content imaging (AID 483;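 active = visual image review flags a hit and inhibition of aggregation exceeds 20%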;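 also: compound exposure lasted 3 days before fixation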;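 as to nuclei count: percent of the per-plate median nuclei count of sample wells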); conditions: exon1htt(103Q)mCFP cell line, aggregate imaging, at 2 µM; inhibition of aggregation: stronger effect = higher value; nuclei count: measured here: cell count, toxicity
[3] = inhibitors of E-selectin induction by TNFa, primary screen, imaging, HUVEC, immunofluorescence, MLSMR starter and 10KST1 sets (AID 487;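 active = visually confirmed hit in the image check and inhibition above 20%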;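 as to inhibition: signal is fraction of cell area covered by stained E-selectin grains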;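 as to nuclei count: 100% = median nuclei count of all wells on the same plate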); conditions: HUVEC TNFalpha-induced E-selectin immunofluorescence imaging, at 2 µM; inhibition: stronger effect = higher value; nuclei count: measured here: cell number, toxicity
[4] = target: Voltage-gated potassium channel subunit beta-2 (Rattus norvegicus) (UniProt P62483); test: KvBeta enzyme negative modulators, primary screen, biochemical, NADPH fluorescence (AID 622;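 active = fluorescence slope higher than the sample average by over 3 SD, cut at about -0.22 in these data, passing the limit was not always enough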;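 also: slope of raw intensity against log time taken from 70 to 1610 s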); conditions: recombinant KvBeta, 4-cyanobenzaldehyde reduction, at 10 µM, stronger effect = higher value
Sequence of Voltage-gated potassium channel subunit beta-2 (Rattus norvegicus) (P62483 whole entry, looked up): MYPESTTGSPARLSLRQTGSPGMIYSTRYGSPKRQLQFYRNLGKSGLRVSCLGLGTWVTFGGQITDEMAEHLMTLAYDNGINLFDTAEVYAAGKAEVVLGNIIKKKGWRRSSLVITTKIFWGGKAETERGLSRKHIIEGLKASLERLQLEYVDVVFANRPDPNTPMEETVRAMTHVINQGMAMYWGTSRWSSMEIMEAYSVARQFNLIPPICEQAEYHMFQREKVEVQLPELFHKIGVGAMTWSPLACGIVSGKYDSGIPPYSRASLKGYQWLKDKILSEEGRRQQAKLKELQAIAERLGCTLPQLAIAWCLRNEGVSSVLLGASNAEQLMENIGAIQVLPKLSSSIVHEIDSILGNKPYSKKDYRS

[5] = target: Voltage-gated potassium channel subunit beta-2 (Rattus norvegicus) (UniProt P62483); test: KvBeta positive modulators, primary screen, biochemical, NADPH fluorescence (AID 623;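 active = NADPH fluorescence slope more negative than the mean of all samples by about 3 SD, 99.7% confidence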;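 also: fluorescence intensity change per second fitted from 20 to 320 s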); conditions: Recombinant KvBeta, NADPH fluorescence decrease slope, 10 min; at 10 µM; stronger effect = lower value
[6] = target: Alpha-2C adrenergic receptor (Homo sapiens) (UniProt P18825); test: modulators of alpha2C/GIRK thallium flux, primary screen, cell-based, HEK293 alpha2C/GIRK1/2 (AID 624;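 active = fluorescence slope after compound addition differing from the mean of all screened samples at 99.7% confidence, in either direction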;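 also: slope of fluorescence ratio to pre-addition baseline per second over 15 to 24 s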); conditions: thallium flux BTC fluorescence, at 10 µM, actives lie on both sides
Sequence of Alpha-2C adrenergic receptor (Homo sapiens) (P18825 whole entry, looked up): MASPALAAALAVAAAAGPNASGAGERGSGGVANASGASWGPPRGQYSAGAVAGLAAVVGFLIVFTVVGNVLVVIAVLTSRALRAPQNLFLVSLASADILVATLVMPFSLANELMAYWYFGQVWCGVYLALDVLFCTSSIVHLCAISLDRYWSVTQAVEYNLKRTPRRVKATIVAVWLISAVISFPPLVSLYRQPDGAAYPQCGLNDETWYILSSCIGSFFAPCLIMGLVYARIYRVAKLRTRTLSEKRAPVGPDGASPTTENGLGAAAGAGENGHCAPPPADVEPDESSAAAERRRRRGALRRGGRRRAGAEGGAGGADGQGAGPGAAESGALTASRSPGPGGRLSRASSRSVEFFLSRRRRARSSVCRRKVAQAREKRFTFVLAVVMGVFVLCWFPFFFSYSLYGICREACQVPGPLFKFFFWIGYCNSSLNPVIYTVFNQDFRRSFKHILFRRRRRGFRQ

[7] = inhibitors of Sendai virus-induced IRF3 signaling, primary screen, TLR/RLR signaling modifier project, cell-based, Sendai virus stimulus, luciferase, 10K MLSCN set (AID 602276;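 active = inhibition at or above 50% at 10 µM; inactive = inhibition below 50%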;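 also: firefly luciferase from ISG56 promoter only with Renilla not read in this screen; 0% = Sendai virus plus DMSO and 100% = medium plus DMSO without virus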); conditions: HEK293 RL24 IRF3 luciferase reporter, at 10 µM, stronger effect = higher value
[8] = inhibitors of poly I:C-induced TLR3 signaling, primary screen, cell-based, poly I:C stimulus, luciferase, 10K MLSCN set (AID 602277); conditions: HEK293-TLR3 RL24 IRF3 luciferase reporter, at 10 µM, stronger effect = higher value

Row | SMILES | cell count [1] | inhibition [1] | inhibition of aggregation [2] | nuclei count [2] | inhibition [3] | nuclei count [3] | fluorescence slope [4] | NADPH fluorescence slope [5] | slope [6] | inhibition [7] | inhibition [8]
1 | CSc1c(C#N)c(N)c(C#N)c2c1COC(C)(C)C2 | 723 | -2.6% (inactive) | -6.1% (inactive) | 83% | -34% (inactive) | 103% | -0.501 (inactive) | -4.2e-05 (inactive) | 0.00561 (inactive) | 17.3% (inactive) | 25.5% (inactive)
2 | CCOc1cc(C(=O)Nc2ccon2)cc(OCC)c1OCC | 795 | 0.3% (inactive) | -40.4% (inactive) | 104% | -35.9% (inactive) | 108% | -0.387 (inactive) | 1.3e-05 (inactive) | 0.00341 (inactive) | 17.9% (inactive) | 15.6% (inactive)
3 | CCCCCn1c(CN2CCN(C(=O)OCC)CC2)nc2c1c(=O)[nH]c(=O)n2C | 245 | 0.8% (inactive) | 10.4% (inactive) | 105% | 16.4% (inactive) | 78.3% | -0.564 (inactive) | 7.1e-06 (inactive) | 0.00615 (inactive) | 28.1% (inactive) | 19.9% (inactive)
4 | CCCCOc1ccc(S(=O)(=O)n2c(C)nc3ccccc32)cc1 | 445 | -1.5% (inactive) | -1.2% (inactive) | 102% | -286% (inactive) | 113% | -0.387 (inactive) | 1.3e-05 (inactive) | 0.00302 (inactive) | 9.07% (inactive) | 16.6% (inactive)
5 | O=C1CC(c2cccc(Cl)c2)Cc2nc(N3CCN(c4ccccc4)CC3)ncc21 (centres undefined) | 715 | -1.6% (inactive) | -8.3% (inactive) | 111% | -57.1% (inactive) | 140% | -0.442 (inactive) | 2.5e-05 (inactive) | 0.00428 (inactive) | -7.91% (inactive) | -2.99% (inactive)
6 | CC1CCCN(C(=O)C23CCC(C)(C(=O)C2)C3(C)C)C1 (centres undefined) | 636 | 0% (inactive) | -8.3% (inactive) | 90.8% | -29.8% (inactive) | 99.7% | -0.593 (inactive) | -1.7e-05 (inactive) | 0.00596 (inactive) | 5.18% (inactive) | 8.32% (inactive)
7 | Cc1ccc2c(C)nc(Nc3nc(CSc4nnnn4-c4ccccc4)cc(=O)[nH]3)nc2c1 | 352 | -3.8% (inactive) | -22.3% (inactive) | 100% | -54.7% (inactive) | 101% | -0.6 (inactive) | -3.4e-05 (inactive) | 0.00691 (inactive) | 8.72% (inactive) | -4.56% (inactive)
8 | COc1ccccc1OCCSc1nc2ccccc2c(=O)[nH]1 | 361 | 3.5% (inactive) | -4.7% (inactive) | 89.3% | -49.6% (inactive) | 86.8% | -0.35 (inactive) | -5.3e-05 (inactive) | 0.00628 (inactive) | -4.62% (inactive) | -5.54% (inactive)
9 | CCOCC(=O)Nc1nc2c(s1)C(=O)CC(C)(C)C2 | 921 | 0.6% (inactive) | -38% (inactive) | 144% | -70.4% (inactive) | 122% | -0.541 (inactive) | 2.2e-05 (inactive) | 0.00739 (inactive) | 12.5% (inactive) | 39% (inactive)
10 | Cc1c(C(=O)N2CCN(c3ccccc3)CC2)sc2ncnc(N3CCN(c4ccccc4)CC3)c12 | 613 | 6.2% (inactive) | 9.7% (inactive) | 107% | -70.4% (inactive) | 127% | -0.445 (inactive) | -1.1e-05 (inactive) | 0.00705 (inactive) | 7.72% (inactive) | 4.87% (inactive)
11 | [O-][n+]1c2ccc3nonc3c2nn1-c1ccccc1Cl | 340 | 8.5% (inactive) | -11.3% (inactive) | 111% | -21.9% (inactive) | 118% | -0.507 (inactive) | -5.7e-05 (inactive) | 0.0043 (inactive) | 0.797% (inactive) | -2.81% (inactive)
12 | O=C(CCCCCN1C(=O)CCC1=O)NCc1ccccc1 | 581 | -15.5% (inactive) | -2% (inactive) | 106% | -64.5% (inactive) | 105% | -0.605 (inactive) | -4.8e-05 (inactive) | 0.00553 (inactive) | 12.6% (inactive) | 24.6% (inactive)
13 | COc1nc(NCCc2ccc(OC)c(OC)c2)nc(NC(C)(C)CO)n1 | 336 | -1.4% (inactive) | 13.7% (inactive) | 97.3% | -7% (inactive) | 108% | -0.496 (inactive) | -1.3e-06 (inactive) | 0.00642 (inactive) | 15.5% (inactive) | 11.8% (inactive)
14 | COC(=O)CS(=O)(=O)c1nnc([C@H](Cc2ccccc2)NC(=O)OC(C)(C)C)o1 | 493 | -8% (inactive) | 22% (inactive) | 84.1% | 38.4% (inactive) | 89% | -0.486 (inactive) | -5.6e-05 (inactive) | 0.00353 (inactive) | 15.1% (inactive) | 33.7% (inactive)
